Screens: PubChem, National Center for Advancing Translational Sciences (NCATS)
SARS PLpro yeast – blocks SARS-CoV papain-like protease in a yeast assay; S. cerevisiae expressing SARS-CoV PLpro, growth rescue; Potency, µM (titrated, usually from 32.9 µM), for the others: at the highest dose activity, positive = growth rescue, hits mostly activators; 0.19% of 330,000 active; AID 485353; note: potency is the fitted concentration of half-maximal effect; 0% is about no effect; nearly all actives have a fitted effect of over 55% in size
AMA1 RON2 block – inhibitors of Plasmodium falciparum AMA1-RON2 interaction; AlphaScreen AMA1-biotinylated RON2 peptide binding; AID 720542; Potency, µM (doses to about 58.2 µM), inactives show at the highest dose activity change, negative = inhibition, most hits filed as inhibitors; 0.2% of 360,000 active; active = well fitted inhibition curve with a large enough effect; inconclusive = small, poorly fitted or top-dose-only effect; inactive = no such curve, though single readings can be large or run the other way;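 note: potency is the fitted concentration of half-maximal effect; 0% = vehicle wells and -100% = peptide control; nearly all actives have a fitted effect of over 45% in size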
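AMA1 (3D7) with his tag at 25 nM final met compounds first, then biotinylated RON2 peptide at 25 nM; detection used donor plus acceptor beads, 10 µg/mL apiece, read by AlphaScreen after 30 min at room temperature.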
NS1 inh – blocks influenza NS1 protein function. Potency, µM (titrated, usually from 46.1 µM), for inactives: at the highest dose activity, positive = more growth. 0.4% of 270,000 active; note: potency is the fitted concentration of half-maximal effect; actives are rising curves; nearly all actives have a fitted effect of over 50% in size
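OD600 was taken as the measure of yeast growth restored by compound in an NS1-expressing S. cerevisiae strain. Cells had been washed out of glucose medium and diluted 1:100 into galactose -URA medium, pH 6.0.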
Flu NS1 inh – influenza NS1 function inhibition validation. shares compounds with NS1 inh. influenza NS1 function cell assay, 15-point titration. activity change, negative = inhibition, % at 32.9 µM. 1,400 tested, under 10 active. AID 492980; note: 0% is about no effect
Flu PR8 replic – reduces influenza A/PR/8/34 replication in MDCK cells; virus titer (log TCID50), log10 TCID50 at 5 µM; 30% of 95 active; MDCK infected influenza A/PR/8/34, virus titer TCID50; hits give low values; shares compounds with NS1 inh; call rule not given here
An asterisk follows results filed as active; ? = inconclusive; / = no result given; [ ] = remark or other dose. A selection: hits, their analogues and other compounds. The true share with any hit is near 0.65%. Unless noted, calls come from the whole dose curve.

SMILES	SARS PLpro yeast	AMA1 RON2 block	NS1 inh	Flu NS1 inh	others
CCOC(=O)CCN(C(=S)Nc1ccccc1)C1CCCCC1	/	7.6%	/	/
N#C/C(=N\Nc1ccc(Cl)cc1)C(=O)c1ccccc1	-28.7%	-6.6%	-160.9%	/
CCCCCC(C)NC(=S)NC(=O)c1cc(S(=O)(=O)N2CCOCC2)ccc1C (configuration not stated)	15.2%	-2.2%[2.32 µM]	20µM*	-37.1
C(=NN=C(NN=Cc1cccs1)NN=Cc1cccs1)c1cccs1	/	20.7%	/	/
COc1cc(CCN(C(=O)c2cc3ccccc3[nH]2)C(C)c2nc3ccccc3[nH]2)cc(OC)c1 (configuration not stated)	/	-15.8%	/	/
COc1ccc2nc(Nc3nc(CSc4nc5ccccc5[nH]4)cc(=O)[nH]3)nc(C)c2c1	0.9%	-5.5%	?	/
O=C(c1[nH]c(C(F)(F)F)nc1-c1ccccc1)N1CCN(c2ccncc2)CC1	/	-10.5%	/	/
CC1CC(C)CN(S(=O)(=O)N2CCCC(C(=O)NCc3ccccc3Cl)C2)C1 (configuration not stated)	-0.9%	9.1%	?	-14.9	Flu PR8 replic=8
C#CCOc1ccc(/C=C2/C(=O)N(c3cccc(C(=O)O)c3)N=C2C)cc1OC	4.6%	-11.6%	11.2µM*	?
Cn1cnnc1SCC(=O)N1N=C2/C(=C/c3ccco3)CCCC2C1c1ccco1 (configuration not stated)	-0.5%	-8.9%	3.55µM*	2.1
Cc1c(C(=O)Nc2cccc(Cl)c2)oc2ccc(S(=O)(=O)N3CCC4(CC3)OCCO4)cc12	-3.7%	-0.5%	11.2µM*	-19.1
Cc1cc(C)c(S(=O)(=O)c2ccccc2C(C)C)c(=O)[nH]1	-0.2%	10.2%	-0.7%	/
N#Cc1nc(-c2ccco2)oc1NCCCN1CCOCC1	-6.5%	-13.0%	2.51µM*	19.9
O=c1ccc2cc3c4c(c2o1)CCCN4CCC3	-0.5%	-13.4%	1.8%	/
CS(=O)(=O)N1CCc2cc(-c3csc(NC(=O)Cc4cccs4)n3)ccc21	-0.4%	-11.1%	11.2µM*	19.2
Cc1c(C(=O)Nc2ccc(F)cc2)oc2ccc(S(=O)(=O)N3CCC4(CC3)OCCO4)cc12	-1.9%	24.6%	?	/
C=CCC(=O)NC1CCCc2c1cnn2-c1cc(F)cc(F)c1 (configuration not stated)	2.8%	1.4%	-21.1%	/
C=CCN(c1ccccc1)S(=O)(=O)c1cccc(C(=O)NNC(=O)c2ccncc2)c1	4.3%	68.8%	/	/
COc1ccc(-c2cc(C(=O)Nc3nc4ccccc4s3)c3ccccc3n2)cc1OC	-2.6%	15.7%	22.4µM*	-1.6
Cc1ccc(C2=CC(C)(c3ccc(C)cc3)Nc3nc(C(F)(F)F)nn32)cc1 (configuration not stated)	-8.0%	-7.0%	1.2%	/
O=C(O)c1cc(-c2ccc3c(c2)OCO3)nc2ccccc12	-4.4%	-3.4%	-9.3%	/
CC(NC(=O)COC(=O)C12CC3CC(CC(Br)(C3)C1)C2)c1ccccc1 (configuration not stated)	-4.3%	-7.9%	/	/
Cc1cccc(NC(=O)C2CC2c2ccccc2)c1C (configuration not stated)	-2.4%	4.1%	-12.5%	/
CCOCCCNC(=O)C(NC(=O)CC1NC(=O)NC1=O)c1ccc(Cl)cc1 (configuration not stated)	8.0%	-19.4%	0.891µM*	-17.3
Cc1ccc(-c2csc(C(O)c3ccccc3)n2)cc1C (configuration not stated)	/	1.5%	/	/
SMILES	SARS PLpro yeast	AMA1 RON2 block	NS1 inh	Flu NS1 inh	others
CCCCN(C=O)c1c(CC)nc2c(OCC3CCCCC3)cccn12	/	26.9%	/	/
COCC(=O)Nc1ccc2c(c1)OCC(=O)N2Cc1ccc(C)cc1	-4.1%	5.5%	-4.5%	/
COc1ccc(N2C(N)=C(C#N)C(c3cccnc3)C3=C2CC(C)(C)CC3=O)cc1 (configuration not stated)	-3.1%	29.8%	?	-13.8
CC(=O)c1cccc(S(=O)(=O)N2CCN(c3nc4cc(C)cc(C)c4cc3C#N)CC2)c1	3.6%	10.2%	10µM*	-0.3
COc1cc(F)c(C2=CC(=O)C[C@H](c3ccc(Cl)cc3)C2)cc1F	6.7%	11.0%	/	/
Cc1c(NC(=O)c2nn(CC(C)C)c(=O)c3ccccc23)c(=O)n(-c2ccccc2)n1C	0.7%	9.5%	/	/
CCCCn1c(N)c(N(CCOC)C(=O)CCN2C(=O)C3CC=CCC3C2=O)c(=O)[nH]c1=O (configuration not stated)	/	0.7%	/	/
